Assay results from PubChem BioAssay AID602240 (Southern Research Specialized Biocontainment Screening …, 2012).
Activity calls are given as the source filed them. No rule for the calls is given here.

Assay: Vero 76 cell cytotoxicity, dose response, cytotoxicity control, set 2 (AID 602240)
Conditions: Vero 76 cells viability, cytotoxicity counter-screen for VEEV; series mostly up to 50 µM; viability: at the top concentration

| Compound | viability |
| --- | --- |
| O=c1c2cc([N+](=O)[O-])ccc2nc(CN2CCN(c3ccccc3)CC2)n1-c1ccccc1F | 71.8% (inactive) |
| CCN1CCN(Cc2nc3ccc([N+](=O)[O-])cc3c(=O)n2-c2ccccc2F)CC1 | 73.1% (inactive) |
| O=C(Oc1ccc2ccccc2c1Br)N1CCCCCC1 | 80.8% (inactive) |
| Clc1ccc2nnnc(-c3ccccc3)c2c1 | 127% (inactive) |
| O=c1nc(Nc2ccc(OCc3ccccc3)cc2)sc2ncccc12 | 80.5% (inactive) |
